# The whole screen tested about 69,000 compounds, of which about 8,600 (12%) showed an effect of 50% or more. What follows is part of a selection rich in strong results, with near analogues and random picks from the rest.
# System: Plasmodium berghei
# Experiment: Screen against P. berghei liver stage (PbLuc), transformed with Luciferase, at 10uM
# Type: functional, HepG2
# Conditions: tested at 10 uM
row,Compound,INHIBITION [%]
1,Cc1cc(CN2C[C@@H]3CC[C@H]2CN(Cc2[nH]cnc2C)C3)on1,62.1
2,CCC(CC)C(=O)c1c[nH]c(C(=O)N2CCN(c3ccccc3)CC2)c1,-26.8
3,Cn1cc(C(=O)N2CCN(c3ncccn3)CC2)ccc1=O,28.8
4,Cc1n[nH]c(CN2CCN(c3ncnc4scc(C)c34)CC2)c1Cl,68.2
5,COCC(O)CNC(=O)Nc1c(F)cc(F)cc1-c1ccccc1 (stereo not drawn),1.19
6,CCc1nccn1C1CCCN(C(=O)C2=NN(C)C(=O)CC2)C1 (stereo not drawn),53
7,Cc1ccc(F)c2c1N(C(=O)c1cn(CC(=O)N(C)C)nn1)CCC2,-9.21
8,Clc1ccc2oc(C3CCN(Cc4nc(C5CC5)no4)CC3)nc2c1,42.6
9,COc1cc(-c2n[nH]c(CO)n2)cc(OC)c1OC,17.1
10,Cc1cccc(CNCC2COC3(CCCCC3)O2)c1C (stereo not drawn),-3.77
11,Cc1cc(CC(C)NC(=O)Cc2cc(F)ccc2C)[nH]n1 (stereo not drawn),73
12,Cn1cc(CN2CCOC[C@H]2c2nc(C(C)(C)C)co2)c2ccccc21,10
13,CC(C)N1CCC(c2ccnc3c(C(=O)N4CCCC4)ncn23)CC1,60
14,CCOc1ccc(CNCCCn2ccnc2)cc1Cl,-32.1
15,Cc1ccc(CN2C[C@@H]3C[C@H](C(=O)Nc4cccnc4)[C@H](C2)O3)cc1,64.9
16,CC(C)N(C)Cc1nnc2n1CCCN(c1ncccn1)C2,29.5
17,Cc1cc(C)n(CC2CCN(CC(O)COc3ccccc3)CC2)n1 (stereo not drawn),26.8
18,OCc1ccc(CN(CCCn2ccnc2)Cc2ccncc2)o1,42.1
19,CCC(NC1CCCC1)c1ccc(S(C)(=O)=O)cc1 (stereo not drawn),22.1
20,CCN(Cc1cccc2c1OCO2)C(=O)C(C)c1cccnc1 (stereo not drawn),40.9
21,CCN(CC)Cc1cc(=O)n2c(n1)CN(C(=O)c1ccnnc1)CCC2,-20.2
22,CC(C)NC(=O)Nc1ccc(CS(=O)(=O)C(C)(C)C)cc1,-8.69

row,Compound,INHIBITION [%]
1,Cc1csc(C(=O)N2CCCC(c3[nH]ncc3S(C)(=O)=O)C2)c1 (stereo not drawn),27.8
2,c1cc(C2CCN(Cc3nc(-c4ccsc4)no3)CC2)[nH]n1,8.12
3,Cc1csc(NC(=O)C(C)Oc2ccc3c(c2)OCO3)n1 (stereo not drawn),16.2
4,C[C@@H]1CN(CC(C)(C)N2CCCCC2)CC[C@@]1(O)C1CC1,71.3
5,COc1ccc(CN2CCn3cc(Cn4cccn4)nc3C2)cc1,7.9
6,CC(C)(C)c1nnc(CN2CCN(C(=O)N3CCCCC3)CC2)o1,29.5
7,COc1ccc(CN2CCC3(CC2)CCN(CCN(C)C)C3=O)cc1,-17.1
8,Cn1ccc(C(=O)NCc2cccc(Cn3ccnc3)c2)cc1=O,31.4
9,COCCN1CCn2cc(CNC(=O)C3CCC3)nc2C1,-10.3
10,CN1CCNC(=O)C12CCN(Cc1ccco1)CC2,36.9
11,CC(c1ccncc1)N(CCN(C)C)C(=O)Nc1ccc(Cl)cc1 (stereo not drawn),8.49
12,O=c1cc(N2CCCCC2)cnn1Cc1noc(C2CCCO2)n1 (stereo not drawn),-27.1
13,Cc1c[nH]nc1C1CCCN(C(=O)c2c(C)noc2C)C1 (stereo not drawn),23.4
14,OCC1(NCc2cnc(-c3ccccn3)s2)CCOCC1,-16.4
15,COc1ccnc(N2CCN(C(=O)CN3CCOCC3)CC2)n1,31.9
16,COc1cc2c(cc1CNC(Cc1cccs1)c1nccs1)OCO2 (stereo not drawn),20.07
17,c1ccc2sc(N3CCCC(Cn4cncn4)C3)nc2c1 (stereo not drawn),54.5
18,Cc1ccc(CN2CCC3(CCC3NS(=O)(=O)c3ccccc3)CC2)o1 (stereo not drawn),-12.4
19,CC(=O)N1CCC2(C1)C(=O)N(CC1CC1)c1ccccc12 (stereo not drawn),-19.6
20,Cc1cnc(C(=O)N2CCOCC2C)cn1 (stereo not drawn),33.7
21,CCC(CC)C(=O)N1CCOC2(COCCN(CC(=O)NC)C2)C1 (stereo not drawn),-13
22,CC(O)(CNC(=O)NCCc1ccc2c(c1)CCO2)c1ccsc1 (stereo not drawn),30.8

row,Compound,INHIBITION [%]
1,Cc1ncsc1C(=O)NCCSCc1cccs1,63.4
2,Cn1nnc2c1CCN(Cc1ccoc1)C2COCc1ccccc1 (stereo not drawn),-6.39
3,CCN(CC)C(=O)Cn1c(-c2ccc(Cl)cc2)nc(C)c(CCO)c1=O,-21.8
4,O=C(c1ccco1)N1CCCC2(CCN(CCN3CCCC3)C2=O)C1 (stereo not drawn),58.5
5,CCc1ccc(S(=O)(=O)Nc2cn(C)cc(Br)c2=O)cc1,25.3
6,O=C(NC1(c2cccc(F)c2)CCOCC1)c1ccoc1,18.5
7,CCOC1CCN(C(=O)NCc2ccc(C(=O)N(C)C(C)C)cc2)CC1,27.6
8,c1ccc(OCCCN2CCOC(CNc3cccnn3)C2)cc1 (stereo not drawn),-65.3
9,Cn1ccc(CN2CCC(OCc3ccccc3)CC2)cc1=O,3.15
10,Cc1ccc(CN2CC[C@@H](NC(=O)c3cccnc3)[C@H](O)C2)o1,31.1
11,C[C@@H]1CN(Cc2ccncc2)C[C@@]1(O)C1CC1,3.19
12,Cc1cccc(CN2CCC3(CCN(c4ncccn4)CC3)C2=O)c1,42
13,Cc1ccoc1C(=O)N1CCn2nnc(COc3cccnc3)c2C1,17.1
14,CC(=O)N1CCC[C@H]1C(=O)NCCCN(C(C)C)S(C)(=O)=O,25.4
15,CN1CCN(Cc2cnc3n2CCN(C(=O)c2ccncc2)C3)CC1,42.7
16,Cc1csc2c(N3CCC(NCCCC4CCOC4)CC3)ncnc12 (stereo not drawn),55.8
17,CCN(CC)c1nc2ccsc2c(=O)n1CCC(=O)NC1CCCC1,58.4
18,CCN(Cc1cccc(C)c1)Cn1nc(C)c2c(C)onc2c1=O,49.8
19,CCN(C(=O)C1CCC1)C(c1cccnc1)c1ccc2c(c1)CCO2 (stereo not drawn),66.2
20,CC(C)c1nc(C2CCCN(C(=O)c3ccc4c(c3)COC4)C2)no1 (stereo not drawn),1.75
21,CC(C)c1nn(C)cc1CNCc1cccnc1N(C)C,14.7
22,CCCn1ccnc1CN1CCCC(CC)(CO)C1 (stereo not drawn),0.348

row,Compound,INHIBITION [%]
1,CCN(c1ccccc1)S(=O)(=O)c1cc(C(=O)O)cc2c1CCC2,56.5
2,Cc1noc(C2CCCCN2C(=O)NC2CCCC2)n1 (stereo not drawn),-43.4
3,O=C(c1cnc(Nc2ccccc2)nc1)N1CCCC2(CCNC2)C1 (stereo not drawn),58.1
4,CCC1c2ccsc2CCN1C(=O)NCc1cccnc1N(C)C (stereo not drawn),16.97
5,O=C1CC2(CCN(CC3CC3)C2)CN1c1cccc(F)c1 (stereo not drawn),-6.02
6,Cc1nc(CO[C@@H]2CN(Cc3ccsc3)[C@@H]3COC[C@@H]32)cs1,14.1
7,COCCN1CCc2cc(C(=O)N(C)C)c(NC(C)C)nc2CC1,18.1
8,Cc1noc(C)c1CN(C)C(=O)c1ccc(C(F)(F)F)nc1,-9.37
9,Cc1ccccc1C(=O)NC1CCN(c2cnn(C)c2)C1=O (stereo not drawn),11.7
10,O=C(Nc1ccc(F)cc1)N1CCN(Cc2noc(C3CC3)n2)CC1,-3.2
11,Cc1ccc(N(CC(=O)N2CCCCC2)C(=O)C2COCCO2)cc1 (stereo not drawn),11.6
12,O=C(c1ccc(Cl)cc1)N1CCC(N2CCCNC2=O)CC1,40.8
13,Cc1ccc(C(=O)N(CC(=O)O)CC(C)C)cc1F,39.7
14,CN(CCc1ccncc1)C(=O)c1sccc1OC(F)F,-2.97
15,CC(Cn1ccnc1)NC(=O)N1CCN(Cc2cccs2)CC1 (stereo not drawn),49.1
16,O=C(Cn1ccnc1)N1C[C@@H]2CC[C@H](Oc3ccccc3F)[C@@H]2C1,-6.92
17,CCC1CN(CC(=O)NCCN(CC)CC)c2ccccc2S1 (stereo not drawn),19.4
18,CN1Cc2c(C(=O)NC3CCCCC3)ncn2-c2ccccc2S1(=O)=O,43.4
19,c1cc(-c2cnc(C3CCNCC3)cn2)n[nH]1,38.7
20,Cn1cnc(S(=O)(=O)NCCCN2CCCC2=O)c1Cl,4.71
21,COCCNC(=O)[C@H]1CC[C@@H]2[C@@H](CCN2c2ncc(F)cn2)O1,0.734
22,COCCNCc1ccc(OCC(=O)NC(C)(C)C)cc1,51.6

row,Compound,INHIBITION [%]
1,CCCn1ccnc1-c1nccn1CCn1cnnc1,50.5
2,Cc1ccc(CNC(=O)Cc2c(C)nc3c(c2C)c(=O)[nH]n3C)cc1,29.4
3,COCCN1C(=O)CCC12CCC(NCc1nccs1)CC2 (stereo not drawn),10.5
4,O=C(CCNC(=O)N1CCC(c2ccccc2)C1)N1CCCCC1 (stereo not drawn),-24.5
5,CCN(Cc1ccc2c(c1)OCO2)Cc1nc2c(cnn2C)c(=O)[nH]1,-6.14
6,c1ccc(CNC2CCc3ncnn3C2)nc1 (stereo not drawn),-0.847
7,CCCn1nc(C)c(C(=O)N[C@@H]2CC[C@@H](N3CCCC3)[C@@H]2O)c1C,1.65
8,NCc1cnn(-c2ccccc2C(=O)NCCc2ccccn2)c1,24.4
9,CC(C)N1CCCC(C(=O)N2CCN(c3cccc(C(=O)O)c3)CC2)C1 (stereo not drawn),21.2
10,Cc1ccc2nc(C)cc(NCCNS(=O)(=O)c3cccnc3)c2c1,39.7
11,c1ccc(-n2cc(CN3CCCC3Cn3cccn3)nn2)cc1 (stereo not drawn),-18
12,Cc1ccc(NC(=O)Nc2c(O)c3ccccc3oc2=O)cc1C,-43.7
13,COc1cc(N2CCN(Cc3ccsc3)C(CCO)C2)nc(N)n1 (stereo not drawn),23.3
14,CCCS(=O)(=O)N1CC[C@H]2OCC[C@@]2(c2nnc(C)o2)C1,55.5
15,Cc1n[nH]c(C)c1CCCNCc1cn(CCC(N)=O)c2ccccc12,66.7
16,Cn1cc(CN2CCCC(CCc3ccc(F)cc3)C2)cn1 (stereo not drawn),59.2
17,CCOC(=O)CN1CCC(C(=O)c2cc(F)ccc2F)CC1,32.6
18,CCn1cc2c(n1)C(COCC1CC1)CN(c1ccc(C)nn1)C2 (stereo not drawn),41
19,O=C(c1cnccn1)N1CC[C@@H]2CO[C@@H](CN3CCCC3)[C@@H]2C1,37.8
20,Cc1cccc(OCCNC(=O)CN2CCCC2c2noc(C)n2)c1 (stereo not drawn),6.905
